According to PubChem BioAssay:
Active and inactive are the calls of the source. No stated cut-off is given here; in the data, active means inhibition above about 30%; inactive means the rest. Square brackets hold non-standard residues; d marks the D form. Peptide text beside a SMILES is read from it. NMeY = CN[C@@H](Cc1ccc(O)cc1)C(=O)O; NMeF = CN[C@@H](Cc1ccccc1)C(=O)O; 2Abz = Nc1ccccc1C(=O)O

Each molecule was assayed on transactivating tegument protein VP16 (Human herpesvirus 1), Gal4-VP16 luciferase reporter (assay: repression of VP16-driven luciferase reporter – cell-based, luminescence, high throughput, counter-screen for SRC3 inhibitor project (AID 588794)). Conditions: mammalian cells, at 3.6 µM, stronger effect = higher value.

| SMILES | inhibition |
| --- | --- |
| O=C(NCc1ccc(Cl)cc1)c1cccc(NC(=O)c2ccccc2)c1 | 26.9% (inactive) |
| Cc1ccc(C)c(N2CCN(C(=O)C34CC5CC(C3)CC(n3nnc(C)n3)(C5)C4)CC2)c1 | 29.6% (active) |
| COc1ccc(C2OC(=O)CC2C(=O)NCc2ccc(F)cc2)cc1OC (centres undefined) | -5.19% (inactive) |
| CC(C)C[C@@H]1NC(=O)[C@H](Cc2ccccc2)N(C)C(=O)[C@H](C)NC(=O)c2ccccc2NC(=O)[C@H](Cc2ccc(O)cc2)N(C)C1=O (cyclo([2Abz]A[NMeF]L[NMeY])) | 17.5% (inactive) |
| Cc1ccc(NC(=O)C(=Cc2ccc(C(=O)O)cc2)C(=O)Nc2ccc(C)cc2C)c(C)c1 | 46% (active) |
| O=C(COc1ccccc1[N+](=O)[O-])Nc1ccc(N2CCN(C(=O)c3cccs3)CC2)cc1 | 7.15% (inactive) |
| c1ccc2c(c1)Nc1ccncc1S2 | 16.4% (inactive) |
| O=C(Nc1nc2ccccc2s1)C1c2ccccc2Oc2ccccc21 | 21.4% (inactive) |
| COc1cc(/C=C2/SC(=S)N(c3ccccc3)C2=O)ccc1Oc1nc(N2CCOCC2)nc(N2CCOCC2)n1 | -7.44% (inactive) |
| O=C(NC(=S)NNC(=O)c1ccccc1O)c1ccc(F)cc1 | 9.84% (inactive) |
| CCc1nc2ccccc2c(=O)n1NCCc1ccccc1 | 2.67% (inactive) |
| COc1cccc(-c2c(C(=O)N/N=C/c3ccncc3)nnn2-c2nonc2N)c1 | 12.9% (inactive) |
| O=C(N/N=C/c1c(O)ccc2ccccc12)c1ccc(Br)o1 | 43.2% (active) |
| COc1ccc(C(=O)NCC(=O)OCc2c(Cl)cccc2Cl)cc1OC | 1.22% (inactive) |
| Cc1cc(NC2CCCCC2)nc(NCc2ccccc2)n1 | 28.1% (inactive) |
| COCCNC(=O)c1cc(-c2ccccn2)nc2ccc(S(=O)(=O)N3CCC(C)CC3)cc12 | 0.64% (inactive) |
| Cc1ccc(S(=O)(=O)NC(=O)c2cc(C)n(-c3ccccc3)c2C)cc1 | -1.79% (inactive) |
| Cc1nc(Nc2nc(CSc3nc4ccccc4[nH]3)cc(=O)[nH]2)nc2ccccc12 | 3.35% (inactive) |
| O=C(Nc1sc2c(c1C(=O)O)CCCC2)c1ccc(F)cc1 | 27.5% (inactive) |
| Cc1nn(C)c(C)c1CN(C)C(=O)c1cnn2c1NC(c1ccccc1)CC2C(F)(F)F (centres undefined) | 3.17% (inactive) |

| SMILES | inhibition |
| --- | --- |
| CCn1cc(C(=O)NCc2ccco2)c(=O)c2cc(S(=O)(=O)N3CCCCCC3)ccc21 | 23.5% (inactive) |
| NC(=S)N/N=C1\CCOc2ccc(Cl)cc21 | 9.88% (inactive) |
| O=C(Nc1sc2c(c1C(=O)O)CCCC2)c1ccc(Cl)cc1 | 50.5% (active) |
| CN(C)c1cc[n+](CC(=O)Nc2ccc(Oc3ccccc3)cc2)cc1 | 20.2% (inactive) |
| COc1ccc(CN(Cc2cccn2C)S(=O)(=O)c2ccc(C)cc2)cc1 | -4.15% (inactive) |
| CC(=O)Nc1ccc(NC(=O)c2ccc(N(Cc3ccccc3C)S(C)(=O)=O)cc2)cc1 | -7.31% (inactive) |
| Cc1cc(C)nc(/N=C(\N)Nc2ccccc2-c2ccccc2)n1 | 13.4% (inactive) |
| Cc1ccc(O)c(C(=O)c2cnc3c(c2)COc2ccccc2-3)c1 | 5.53% (inactive) |
| CC(=O)c1c(C)[nH]c(C(=O)Nc2ccc(Cl)c(S(=O)(=O)N3CCOCC3)c2)c1C | -16.6% (inactive) |
| O=C(Nc1ncc(Cc2ccc(C(F)(F)F)cc2)s1)c1ccc(-c2cccc([N+](=O)[O-])c2)o1 | 44.4% (active) |
| CSc1cccc(N/C(=N/S(=O)(=O)c2ccccc2)NN)c1 | 0.02% (inactive) |
| COc1cccc(/C=N/Nc2ncnc(Cl)c2N)c1O | 71.7% (active) |
| COc1ccc(S(=O)(=O)N2CCCCCC2)cc1C(=O)N(C)CC(=O)Nc1cc(C)ccc1C | 10.6% (inactive) |
| COC(=O)N/N=C/c1cn(Cc2ccc(Cl)cc2Cl)c2ccccc12 | 0.26% (inactive) |
| CC1Cc2cc(-c3csc(NC(=O)Cc4ccccc4)n3)ccc2N1S(C)(=O)=O (centres undefined) | 24.3% (inactive) |
| O=C(Nc1ccc(OC(F)(F)F)cc1)Nc1cccc([N+](=O)[O-])c1 | 1.65% (inactive) |
| COC(=O)/C(C#N)=C\c1c(OC)[nH]c2ccccc12 | 12.4% (inactive) |
| Clc1ccc(-c2c[n+](Cc3ccc(Cl)cc3Cl)c3n2CCCCC3)cc1 | 10.8% (inactive) |
| COc1cccc(CNCCO)c1OCc1ccccc1 | 8.14% (inactive) |
